Among the data in PubChem BioAssay (EPA / NIEHS) are outcome and AC50 values, retold here.

Results filed as inconclusive are left out. Active and inactive are the calls of the source. Rule for the calls, unless noted: active = hit-call score of the fitted dose curve at least 0.9, where 1 is the maximum; inactive = score below 0.9.

The nature of test [1]: ATG_CRE_CIS: Attagene CIS-FACTORIAL HepG2 Assay for human cAMP Responsive Element (CRE) binding protein 3 (AID 2282926). The settings on record: HepG2 CRE cis-reporter, Attagene multiplexed mRNA; actives raise or lower the signal. The method, boiled down: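 Capillary electrophoresis of 6-FAM-labelled, HpaI-digested PCR products quantified reporter transcripts. These came from HepG2 transiently transfected with cis-element reporters and exposed to test chemicals for 24 hours, with DMSO defining baseline activity.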

A short description of test [2]: ATG_CMV_CIS: Attagene CIS-FACTORIAL HepG2 Assay for human CMV (Internal Marker) (AID 2282928).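 Note: endpoint acts as a background internal control marker rather than a target.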 The note with it: HepG2 CMV promoter reporter, transcription factor profiling; actives raise or lower the signal. The gist of the method:
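Reporter transcripts from transfected HepG2 cells are isolated after 24 h of chemical dosing, reverse-transcribed and amplified. Fragments labeled with 6-FAM are cut with HpaI and quantified by capillary electrophoresis; DMSO defines baseline.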

A short description of test [3]: ATG_AP_1_CIS: Attagene CIS-FACTORIAL HepG2 Assay for human Activator Protein 1 (AP-1) (AID 2282931). The settings on record: HepG2 Attagene cis-factorial AP-1 reporter mRNA; actives raise or lower the signal. The method, boiled down:
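Readout is reporter transcript level from endogenous transcription factor activity, quantified by RT-PCR with fluorescent primer extension and capillary electrophoresis. Transiently transfected HepG2 cells, 24 h exposure. Curves fitted both directions versus DMSO.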

A short description of test [4]: ATG_Ets_CIS: Attagene CIS-FACTORIAL HepG2 Assay for human Erythroblast Transformation Specific (ETS) (AID 2282941). The settings on record: HepG2 ETS cis-reporter transcription, actives raise or lower the signal. The gist of the method:
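Bidirectional fit versus DMSO of reporter mRNA signal, detected by RT-PCR and capillary electrophoresis in HepG2 cells transiently transfected with cis-element reporters and dosed 24 h.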

The target of test [5] is Hepatocyte nuclear factor 3-beta (Homo sapiens) (UniProt Q9Y261). Nature of the test: ATG_FoxA2_CIS: Attagene CIS-FACTORIAL HepG2 Assay for human Forkhead box A2 (FOXA2) (AID 2282942). The settings on record: HepG2 cis-reporter transcription factor activity, 24 h; actives raise or lower the signal. The method, boiled down: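 Endogenous transcription factor activity is captured via cis-element-driven reporter transcripts in transfected HepG2. Total RNA taken at 24 h post-dosing; labelled RT-PCR products resolved by capillary electrophoresis. Gain or loss fitted versus DMSO.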

The target in test [6] is Hypoxia-inducible factor 1-alpha (Homo sapiens) (UniProt Q16665). Nature of the test: ATG_HIF1a_CIS: Attagene CIS-FACTORIAL HepG2 Assay for human Hypoxia Inducible Factor 1 (HIF1A) (AID 2282951). The note with it: HepG2 Attagene cis-factorial HIF1a reporter transcription; actives raise or lower the signal. The method, boiled down:
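Activity is fitted in both directions relative to DMSO. Reporter transcripts are read by RT-PCR, fluorescent primer extension and capillary electrophoresis after 24 h chemical treatment. The cells are HepG2 carrying transiently transfected cis-element-driven reporter units responding to endogenous factors.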

For test [7], the target named is Hepatocyte nuclear factor 6 (Homo sapiens) (UniProt Q9UBC0). Nature of the test: ATG_HNF6_CIS: Attagene CIS-FACTORIAL HepG2 Assay for human Hepatocyte Nuclear Factor 6 (HNF6) (AID 2282952). The settings on record: HepG2 Attagene cis-factorial HNF6 reporter transcription; actives raise or lower the signal. The gist of the method:
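Activity values derive from bidirectional fitting against DMSO of reporter mRNA levels, measured by capillary electrophoresis of labelled RT-PCR products from HepG2 cells exposed 24 h.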

Test [8] addresses Heat shock factor protein 1 (Homo sapiens) (UniProt Q00613). Briefly: ATG_HSE_CIS: Attagene CIS-FACTORIAL HepG2 Assay for human Heat Shock Transcription Factor 1 (HSE) (AID 2282953). The settings on record: HepG2 HSE cis-reporter, Attagene RNA transcription; actives raise or lower the signal. The method, boiled down: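 HepG2, transient MRTU transfection, cis-promoter reporters (endogenous TF activity). 24 h compound. RNA → oligo(dT) RT → PCR → 6-FAM primer extension → HpaI cut → CE. Bidirectional fit vs DMSO.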

The nature of test [9]: ATG_MRE_CIS: Attagene CIS-FACTORIAL HepG2 Assay for human Metal Responsive Element (MRE) (AID 2282954). The note with it: HepG2 MRE cis-reporter transcription, Attagene multiplex; actives raise or lower the signal. The gist of the method: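 RT-PCR/capillary electrophoresis readout of reporter mRNA, 24 h post-dosing, in HepG2 cells transfected with multiplexed cis-regulated reporter constructs. Gain or loss of signal fitted bidirectionally against DMSO baseline.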

Test [10] in a line: ATG_SREBP_CIS: Attagene CIS-FACTORIAL HepG2 Assay for human Sterol Regulatory Element Binding (SREBP) (AID 2282962). The note with it: HepG2 Attagene cis-factorial SREBP reporter, mRNA; actives raise or lower the signal. The gist of the method: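 In this cis-format assay, HepG2 liver cells express reporters controlled by promoter elements responsive to native transcription factors. Exposure lasts 24 h; reporter mRNA fluorescence from capillary electrophoresis gives the signal, fitted bidirectionally against DMSO.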

Test [11] can be described thus: ATG_VDRE_CIS: Attagene CIS-FACTORIAL HepG2 Assay for human Vitamin D Receptor Element (VDRE) (AID 2282968). The note with it: HepG2 VDRE cis-reporter transcription, actives raise or lower the signal. The gist of the method:
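Transient MRTU transfection of HepG2, 24 h compound exposure. Readout: reporter transcripts via RT-PCR and capillary electrophoresis, fluorescence. Bidirectional fit vs DMSO.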

Test [12] can be described thus: ATG_NF_kB_CIS: Attagene CIS-FACTORIAL HepG2 Assay for human Nuclear Factor Kappa B (NF-kB) (AID 2282991). The settings on record: HepG2 Attagene cis-factorial NF-kB reporter mRNA; actives raise or lower the signal. The gist of the method: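 Readout is reporter transcript level, gain or loss versus DMSO, measured 24 h post-dose via RT-PCR, fluorescent labelling and capillary electrophoresis. Human HepG2 liver cells carried transiently transfected CIS reporter constructs reflecting endogenous factors.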

Test [13] is described as follows: ATG_NRF2_ARE_CIS: Attagene CIS-FACTORIAL HepG2 Assay for human Nuclear Factor Erythroid 2 Related Factor 2 (NFR2) response to Antioxidant Response Elements (ARE) (AID 2282992). The note with it: HepG2 Attagene ARE/NRF2 reporter, transcription factor activity; actives raise or lower the signal. The gist of the method:
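Using transiently transfected HepG2 cells exposed for 24 h, reporter mRNA levels were determined by RT-PCR with fluorescent primer extension and capillary electrophoresis, analysed for gain or loss of signal against DMSO.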

Test [14] is described as follows: ATG_BRE_CIS: Attagene CIS-FACTORIAL HepG2 Assay for human Bone Morphogenetic Protein (BMP) Response Element (BRE) (AID 2282933). The note with it: HepG2 BMP response element reporter, Attagene transcription factor profiling; actives raise or lower the signal. The method, boiled down:
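Transient MRTU transfection of human HepG2 liver cells; 24 h compound treatment; total RNA isolated, reverse-transcribed, PCR-amplified, 6-FAM labelled, HpaI-cut, capillary electrophoresis. DMSO = negative control/baseline, bidirectional fit.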

Test [15] in a line: ATG_GATA_CIS: Attagene CIS-FACTORIAL HepG2 Assay for human GATA Binding Protein (AID 2282944). The note with it: HepG2 GATA cis-element reporter, Attagene multiplex mRNA; actives raise or lower the signal. The method, boiled down: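 Transient MRTU transfection, HepG2, 24 h compound exposure. Total RNA → oligo(dT) RT → PCR → 6-FAM primer extension → HpaI cut → CE. Bidirectional fit vs DMSO.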

Test [16] addresses Paired box protein Pax-6 (Homo sapiens) (UniProt P26367). Nature of the test: ATG_Pax6_CIS: Attagene CIS-FACTORIAL HepG2 Assay for human Paired Box 6 (PAX6) (AID 2282956). The note with it: HepG2 CIS-FACTORIAL PAX6 reporter transcription, RNA readout; actives raise or lower the signal. The method, boiled down:
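DMSO-referenced bidirectional fits of reporter mRNA fluorescence; HepG2 with transient cis-promoter MRTUs, 24 h post-dose, RT-PCR plus capillary electrophoresis detection.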

For test [17], the target named is Cellular tumor antigen p53 (Homo sapiens) (UniProt P04637). Nature of the test: ATG_p53_CIS: Attagene CIS-FACTORIAL HepG2 Assay for human p53 Transcription Factor (AID 2282994). The settings on record: HepG2 p53 cis-element reporter, Attagene mRNA; actives raise or lower the signal. The gist of the method: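 In HepG2 cells, reporter transcription units under cis-regulatory promoters were transiently introduced. Following 24 h treatment, RNA was processed to labelled, digested cDNA fragments read by capillary electrophoresis; fitting was bidirectional versus DMSO.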

For test [18], the target named is Aryl hydrocarbon receptor (Homo sapiens) (UniProt P35869). Nature of the test: ATG_Ahr_CIS: Attagene CIS-FACTORIAL HepG2 Assay for human Aryl Hydrocarbon Receptor (Ahr) (AID 2282930). The settings on record: HepG2 AhR cis-factorial reporter transcription; actives raise or lower the signal. The gist of the method: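 Read-out: reporter mRNA quantified by RT-PCR with fluorescent primer extension and capillary electrophoresis. Human HepG2 liver cells carried transfected cis-promoter reporter units and were exposed to chemical for 24 h; gain or loss fitted relative to DMSO.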

A short description of test [19]: ATG_FoxO_CIS: Attagene CIS-FACTORIAL HepG2 Assay for human Forkhead box O (FoxO) (AID 2282943). The note with it: HepG2 Attagene cis-reporter, FoxO element, mRNA; actives raise or lower the signal. The gist of the method: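 Read-out: fluorescence of 6-FAM-labelled reporter cDNA fragments resolved by capillary electrophoresis. Transiently transfected HepG2 cells were dosed for 24 h; activity fitted in both directions relative to DMSO controls.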

A short description of test [20]: ATG_XTT_Cytotoxicity: Cytotoxicity Assessment in the Attagene TRANS-FACTORIAL HepG2 Assay (AID 2283584; active = hit-call score of the fitted dose curve at least 0.9, where 1 is the maximum). The method, boiled down: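 HepG2 human liver cells, transiently transfected with multiple GAL4-UAS reporter units, were dosed and read at 24 h by XTT as cell number. Loss of signal was fitted relative to DMSO negative control baseline.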

Paired box protein Pax-6 (Homo sapiens), sequence (P26367 whole entry, looked up): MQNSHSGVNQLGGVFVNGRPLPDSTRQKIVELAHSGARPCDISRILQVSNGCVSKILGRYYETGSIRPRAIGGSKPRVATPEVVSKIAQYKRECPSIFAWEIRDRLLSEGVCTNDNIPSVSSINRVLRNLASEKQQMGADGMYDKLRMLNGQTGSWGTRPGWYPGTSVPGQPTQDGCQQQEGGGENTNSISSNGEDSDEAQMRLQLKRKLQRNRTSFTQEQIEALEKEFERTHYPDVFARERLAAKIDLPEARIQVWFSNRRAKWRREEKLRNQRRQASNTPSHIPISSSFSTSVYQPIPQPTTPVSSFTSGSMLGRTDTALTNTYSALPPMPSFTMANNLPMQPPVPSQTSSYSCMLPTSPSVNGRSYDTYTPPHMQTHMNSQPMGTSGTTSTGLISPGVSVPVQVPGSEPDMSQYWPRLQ
Hepatocyte nuclear factor 6 (Homo sapiens), sequence (Q9UBC0 whole entry, looked up): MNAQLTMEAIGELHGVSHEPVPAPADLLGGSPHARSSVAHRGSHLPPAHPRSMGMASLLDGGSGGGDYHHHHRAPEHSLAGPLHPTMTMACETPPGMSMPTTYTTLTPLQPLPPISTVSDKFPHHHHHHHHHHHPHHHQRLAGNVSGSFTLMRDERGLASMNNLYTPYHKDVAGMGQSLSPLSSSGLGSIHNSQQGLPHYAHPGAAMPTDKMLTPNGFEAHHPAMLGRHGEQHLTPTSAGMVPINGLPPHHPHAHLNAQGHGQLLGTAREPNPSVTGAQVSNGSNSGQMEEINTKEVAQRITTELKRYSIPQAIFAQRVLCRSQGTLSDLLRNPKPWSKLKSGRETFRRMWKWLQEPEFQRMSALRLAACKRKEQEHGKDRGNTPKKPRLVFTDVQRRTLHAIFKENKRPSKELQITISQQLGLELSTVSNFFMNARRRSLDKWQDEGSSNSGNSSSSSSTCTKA
Heat shock factor protein 1 (Homo sapiens), sequence (Q00613 whole entry, looked up): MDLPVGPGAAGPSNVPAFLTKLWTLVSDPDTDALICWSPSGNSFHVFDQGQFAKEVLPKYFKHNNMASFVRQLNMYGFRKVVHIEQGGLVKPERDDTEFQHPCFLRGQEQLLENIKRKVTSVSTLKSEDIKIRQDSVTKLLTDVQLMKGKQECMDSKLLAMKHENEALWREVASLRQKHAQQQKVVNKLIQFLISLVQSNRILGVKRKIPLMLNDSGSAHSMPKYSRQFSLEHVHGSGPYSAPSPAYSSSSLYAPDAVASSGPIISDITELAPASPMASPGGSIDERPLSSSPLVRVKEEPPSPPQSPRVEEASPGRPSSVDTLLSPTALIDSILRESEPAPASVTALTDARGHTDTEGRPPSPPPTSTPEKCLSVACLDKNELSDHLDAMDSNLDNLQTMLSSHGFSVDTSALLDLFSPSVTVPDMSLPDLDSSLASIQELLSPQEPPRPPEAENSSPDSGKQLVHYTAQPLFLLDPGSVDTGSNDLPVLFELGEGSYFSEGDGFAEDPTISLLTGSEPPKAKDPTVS
Hepatocyte nuclear factor 3-beta (Homo sapiens), sequence (Q9Y261 whole entry, looked up): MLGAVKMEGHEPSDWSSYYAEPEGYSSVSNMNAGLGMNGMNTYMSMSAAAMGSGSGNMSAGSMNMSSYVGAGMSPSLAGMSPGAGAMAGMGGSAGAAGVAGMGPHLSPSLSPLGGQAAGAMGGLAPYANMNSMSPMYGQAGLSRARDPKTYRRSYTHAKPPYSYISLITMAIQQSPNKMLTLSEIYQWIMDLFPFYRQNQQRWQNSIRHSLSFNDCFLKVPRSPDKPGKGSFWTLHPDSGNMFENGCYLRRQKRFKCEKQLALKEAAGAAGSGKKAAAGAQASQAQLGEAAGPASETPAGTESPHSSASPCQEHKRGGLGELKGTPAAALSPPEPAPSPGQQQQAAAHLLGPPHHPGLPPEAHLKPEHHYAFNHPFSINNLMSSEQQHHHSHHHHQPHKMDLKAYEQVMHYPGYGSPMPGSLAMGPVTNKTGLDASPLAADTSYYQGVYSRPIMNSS
Cellular tumor antigen p53 (Homo sapiens), sequence (P04637 whole entry, looked up, the tested form may be a part): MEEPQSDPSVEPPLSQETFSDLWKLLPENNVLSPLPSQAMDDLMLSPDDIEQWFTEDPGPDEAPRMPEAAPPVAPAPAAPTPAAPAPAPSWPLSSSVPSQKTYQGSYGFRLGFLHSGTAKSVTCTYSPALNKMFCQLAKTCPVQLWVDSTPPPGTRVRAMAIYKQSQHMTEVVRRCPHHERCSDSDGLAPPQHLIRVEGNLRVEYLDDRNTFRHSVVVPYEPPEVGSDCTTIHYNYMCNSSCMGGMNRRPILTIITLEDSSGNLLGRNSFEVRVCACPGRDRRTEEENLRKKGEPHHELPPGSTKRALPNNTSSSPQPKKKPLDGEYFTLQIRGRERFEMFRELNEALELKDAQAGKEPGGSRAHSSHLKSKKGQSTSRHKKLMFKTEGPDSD
Hypoxia-inducible factor 1-alpha (Homo sapiens), sequence (Q16665 whole entry, looked up): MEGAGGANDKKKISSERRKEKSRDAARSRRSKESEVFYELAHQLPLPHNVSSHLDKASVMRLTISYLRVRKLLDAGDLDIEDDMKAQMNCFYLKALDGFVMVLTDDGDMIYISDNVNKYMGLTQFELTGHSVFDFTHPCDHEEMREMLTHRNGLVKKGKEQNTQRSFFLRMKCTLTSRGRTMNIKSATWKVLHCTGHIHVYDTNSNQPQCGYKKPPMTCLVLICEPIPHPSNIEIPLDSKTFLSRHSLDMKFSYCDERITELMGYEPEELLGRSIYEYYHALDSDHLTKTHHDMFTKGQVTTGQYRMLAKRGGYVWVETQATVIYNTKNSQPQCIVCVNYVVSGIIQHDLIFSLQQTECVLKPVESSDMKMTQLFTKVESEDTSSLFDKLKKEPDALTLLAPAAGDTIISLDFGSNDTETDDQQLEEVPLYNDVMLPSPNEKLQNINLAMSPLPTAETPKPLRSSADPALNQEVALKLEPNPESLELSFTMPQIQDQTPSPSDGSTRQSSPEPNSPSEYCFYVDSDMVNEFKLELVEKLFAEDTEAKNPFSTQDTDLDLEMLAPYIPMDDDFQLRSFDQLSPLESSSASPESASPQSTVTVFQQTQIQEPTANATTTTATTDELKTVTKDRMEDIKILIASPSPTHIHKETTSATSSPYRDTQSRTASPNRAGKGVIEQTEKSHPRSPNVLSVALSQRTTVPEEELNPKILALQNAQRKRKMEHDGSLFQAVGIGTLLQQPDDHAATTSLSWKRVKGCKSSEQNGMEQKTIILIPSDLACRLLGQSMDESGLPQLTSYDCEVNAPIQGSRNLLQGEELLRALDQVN
Aryl hydrocarbon receptor (Homo sapiens), sequence (P35869 whole entry, looked up): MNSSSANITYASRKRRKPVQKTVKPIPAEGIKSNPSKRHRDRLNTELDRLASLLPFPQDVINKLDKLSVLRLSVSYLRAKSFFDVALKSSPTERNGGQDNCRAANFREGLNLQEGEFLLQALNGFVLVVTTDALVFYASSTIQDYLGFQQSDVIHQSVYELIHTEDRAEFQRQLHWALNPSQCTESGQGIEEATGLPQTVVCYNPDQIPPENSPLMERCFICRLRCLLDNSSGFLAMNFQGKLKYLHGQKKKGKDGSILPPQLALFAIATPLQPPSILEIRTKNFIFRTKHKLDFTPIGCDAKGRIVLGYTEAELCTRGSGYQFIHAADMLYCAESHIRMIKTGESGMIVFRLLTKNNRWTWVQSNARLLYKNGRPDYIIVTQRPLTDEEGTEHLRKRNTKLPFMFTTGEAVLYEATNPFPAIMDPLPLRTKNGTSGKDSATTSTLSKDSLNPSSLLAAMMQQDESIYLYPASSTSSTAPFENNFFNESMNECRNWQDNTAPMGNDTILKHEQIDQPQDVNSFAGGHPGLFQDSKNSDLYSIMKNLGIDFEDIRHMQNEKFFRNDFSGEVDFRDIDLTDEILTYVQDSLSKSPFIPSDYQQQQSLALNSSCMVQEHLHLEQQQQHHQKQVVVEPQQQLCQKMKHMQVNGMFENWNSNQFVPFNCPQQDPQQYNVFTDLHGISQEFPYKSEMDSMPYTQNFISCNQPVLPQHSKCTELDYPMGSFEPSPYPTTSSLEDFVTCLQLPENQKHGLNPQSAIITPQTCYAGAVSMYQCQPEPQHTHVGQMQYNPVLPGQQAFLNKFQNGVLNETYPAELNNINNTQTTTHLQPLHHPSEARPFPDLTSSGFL

For `C[N+](C)=CCl`, the compound was classed as inactive in test [1], in test [2], in test [3], in [4], in test [5] and in [6]. The call in test [7], in [8], in [9], in [10], in test [11] and in test [12] was inactive. In test [13], the result was inactive.

With `Nc1ccccc1`, the outcome in test [1], in test [3], in test [14], in [4], in test [15] and in test [6] was inactive. Besides, the call in test [7], in test [8], in test [9], in test [16], in test [10] and in test [11] was inactive. The compound was called inactive in test [13] and in [17].

`SCc1ccco1`: the compound was classed as inactive in [1], in test [18], in test [14], in [4], in test [5] and in test [19]. For the same compound, the result in [15], in test [6], in test [7], in test [8], in [9] and in test [11] was inactive. In addition, the outcome in test [12] and in test [17] was inactive. Moreover, the values for the AC50 in test [3] and in test [13] were 52 µM (active) and 71.2 µM (active), respectively.

Regarding `CCCCOP(=O)(O)OCCCC`, the outcome in test [1], in test [3], in test [14], in test [4], in test [5] and in test [15] was inactive. Further, the result in test [6], in test [7], in [8], in test [16], in test [10] and in test [12] was inactive. The compound was classed as inactive in test [13].

Turning to `CC(C)c1ccc(O)cc1`, the compound was classed as inactive in test [1], in test [3], in test [4], in test [5], in [19] and in test [15]. The compound was called inactive in test [6], in test [7], in test [8], in [9], in test [16] and in [10]. Also, the call in [11], in [12] and in [17] was inactive. For the same compound, the half-maximal activity concentration (AC50) (as a rule, the concentration at which the activity in the assay is half-maximal) in test [2] was 40.2 µM (active); in [13], 49.6 µM (active).

In the case of `O=S(=O)(O)OOS(=O)(=O)O`, the outcome in test [1], in test [18], in test [3], in [14], in test [5] and in [19] was inactive. Moreover, the outcome in test [15], in [6], in [7], in test [8], in test [9] and in [16] was inactive. Besides, the outcome in [10], in test [11], in test [12], in [13] and in test [20] was inactive.
